Data published in PubChem BioAssay.
Active and inactive are the calls of the source. Unless noted, no rule for the calls is given here.

What was measured:
[1] = liver-stage malaria parasite load reduction – cell-based, known kinase inhibitor set, luminescence, hepatoma host viability (AID 624392); conditions: Plasmodium liver stage in hepatoma cells, luciferase luminescence, concentration not given here; liver cell % of control: measured here: host liver cell viability; parasite % of control: stronger effect = lower value;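 also: infected cells incubated roughly two days before readout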
[2] = altered dexamethasone sensitivity, NF-kB reporter, cell-based, luciferase, IL-1B stimulus (AID 624486); conditions: IL-1B + dexamethasone, luminescence; percent of negative control (+Dex): actives lie on both sides, concentration not given here; z-score: measured here: IL-1B alone, no Dex;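 as to percent of negative control (+Dex): 100% = mean signal of vehicle control wells on the plate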
[3] = C. elegans survival during P. aeruginosa infection – whole organism (AID 651566);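 also: tested at 14 µM; sign flipped so higher z means a lower ratio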; conditions: C. elegans killed by P. aeruginosa, survival ratio
[4] = pro-inflammatory signaling induction in mouse macrophages – cell-based, murine, luminescence (AID 652131); conditions: murine macrophage pro-inflammatory reporter, stronger effect = higher value
[5] = target: Cellular tumor antigen p53 (Homo sapiens) (UniProt P04637); assay: GFP-p53 level modulators in HPV16+ cells – imaging, known kinase inhibitor set, EGFP/DsRed ratio (AID 1053116); conditions: GFP-p53 stability, stronger effect = higher value; EGFP object count: measured here: GFP-p53 positive objects count;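 also: cells exposed to compounds for 24 h at 37 °C before reading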
Chain of Cellular tumor antigen p53 (Homo sapiens) (P04637 whole entry, looked up): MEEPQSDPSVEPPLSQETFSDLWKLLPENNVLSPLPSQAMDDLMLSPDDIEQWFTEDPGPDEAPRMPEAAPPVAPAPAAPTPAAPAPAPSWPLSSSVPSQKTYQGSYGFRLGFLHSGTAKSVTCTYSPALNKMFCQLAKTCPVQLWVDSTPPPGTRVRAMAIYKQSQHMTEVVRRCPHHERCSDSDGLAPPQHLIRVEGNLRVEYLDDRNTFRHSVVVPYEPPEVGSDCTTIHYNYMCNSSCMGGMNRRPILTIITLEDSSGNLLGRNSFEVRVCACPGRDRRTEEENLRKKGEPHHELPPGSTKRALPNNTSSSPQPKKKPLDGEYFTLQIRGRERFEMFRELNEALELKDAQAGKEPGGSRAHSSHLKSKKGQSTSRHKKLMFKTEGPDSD

[6] = inducers of IRF3 signaling, differentiated THP-1 – cell-based, PMA-stimulated THP-1, luminescence (AID 1053176); conditions: PMA-differentiated THP-1, IRF3 reporter luminescence; stronger effect = higher value
[7] = MELAS cybrid and Rieske KO viability enhancers – cell-based, MELAS cybrids, Rieske KO mouse fibroblasts, CellTiter-Glo, primary screen (AID 1508586;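 active = mean z-score across replicates of 1.96 or higher in either the MELAS or the Rieske mutant cell line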;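 also: z relative to plate mean and SD of compound and empty wells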); conditions: low glucose
[8] = MELAS cybrid survival, CellTiter-Glo 48 h, stronger effect = higher value
[9] = Rieske KO mouse fibroblast survival, CellTiter-Glo 72 h

SMILES: COC(=O)Nc1nc2ccc(Oc3cccc(NC(=O)Nc4cc(C(F)(F)F)ccc4F)c3)cc2[nH]1
- liver cell % of control [1]: 103%
- parasite % of control [1]: 148% (inactive)
- percent of negative control (+Dex) [2]: 104% (inactive)
- z-score [2]: 2.25
- z-score [3]: 1.03 (inactive)
- z-score [4]: 4.52 (inactive)
- EGFP object count [5]: 4
- EGFP/DsRed ratio [5]: 0.18 (inactive)
- fraction signal [6]: -0.0045 (inactive)
- z-score [7, 8]: -0.76 (inactive)
- z-score [7, 9]: 0.691

SMILES: c1ccc(COc2ccc(Nc3ncnc4ccc(-c5ccco5)cc34)cc2)cc1
- liver cell % of control [1]: 99%
- parasite % of control [1]: 71.7% (inactive)
- percent of negative control (+Dex) [2]: 106% (inactive)
- z-score [2]: 1.01
- z-score [3]: 0.34 (inactive)
- z-score [4]: -1.14 (inactive)
- EGFP object count [5]: 3
- EGFP/DsRed ratio [5]: 0.073 (inactive)
- fraction signal [6]: 0.006 (inactive)
- z-score [7, 8]: -0.351 (inactive)
- z-score [7, 9]: -0.356

SMILES: c1cc(-c2cnn3nc(N4CCOCC4)ccc23)nc(NC2CC2)n1
- liver cell % of control [1]: 147%
- parasite % of control [1]: 177% (inactive)
- percent of negative control (+Dex) [2]: 59.5% (inactive)
- z-score [2]: -2.65
- z-score [3]: -0.225 (inactive)
- z-score [4]: -1.49 (inactive)
- EGFP object count [5]: 3.5
- EGFP/DsRed ratio [5]: 0.0725 (inactive)
- fraction signal [6]: -0.008 (inactive)
- z-score [7, 8]: 0.731 (inactive)
- z-score [7, 9]: -0.389

SMILES: Cc1ccc2c(-c3ccnc(Nc4ccccc4)n3)c(-c3ccc(F)cc3)nn2n1
- liver cell % of control [1]: 152%
- parasite % of control [1]: 12.5% (active)
- percent of negative control (+Dex) [2]: 81% (inactive)
- z-score [2]: -1.78
- z-score [3]: 0.225 (inactive)
- z-score [4]: -0.658 (inactive)
- EGFP object count [5]: 6
- EGFP/DsRed ratio [5]: 0.152 (inactive)
- fraction signal [6]: -0.0025 (inactive)
- z-score [7, 8]: 0.41 (inactive)
- z-score [7, 9]: -0.16

SMILES: Cc1cccc2c(N=Nc3ccc(S(N)(=O)=O)cc3)c(O)[nH]c12
- liver cell % of control [1]: 89.8%
- parasite % of control [1]: 131% (inactive)
- percent of negative control (+Dex) [2]: 111% (inactive)
- z-score [2]: 1.54
- z-score [3]: -0.125 (inactive)
- z-score [4]: -0.036 (inactive)
- EGFP object count [5]: 3.5
- EGFP/DsRed ratio [5]: 0.095 (inactive)
- fraction signal [6]: -0.0075 (inactive)
- z-score [7, 8]: 0.912 (inactive)
- z-score [7, 9]: -0.47

SMILES: Clc1ccc(-c2nn3ncccc3c2-c2ccnc(Nc3ccccc3)n2)cc1
- liver cell % of control [1]: 149%
- parasite % of control [1]: 29.7% (inactive)
- percent of negative control (+Dex) [2]: 84% (inactive)
- z-score [2]: -0.705
- z-score [3]: 0.79 (inactive)
- z-score [4]: 0.464 (inactive)
- EGFP object count [5]: 4
- EGFP/DsRed ratio [5]: 0.304 (inactive)
- fraction signal [6]: -0.004 (inactive)
- z-score [7, 8]: 0.298 (inactive)
- z-score [7, 9]: -0.499

SMILES: CC1(C)CC(n2cnc(-c3ccc(F)cc3)c2-c2ccnc(N)n2)CC(C)(C)N1
- liver cell % of control [1]: 79.9%
- parasite % of control [1]: 131% (inactive)
- percent of negative control (+Dex) [2]: 110% (inactive)
- z-score [2]: 1.77
- z-score [3]: 0.485 (inactive)
- z-score [4]: 1.82 (inactive)
- EGFP object count [5]: 4
- EGFP/DsRed ratio [5]: 0.0677 (inactive)
- fraction signal [6]: 0.0175 (inactive)
- z-score [7, 8]: -0.417 (inactive)
- z-score [7, 9]: 0.00971

SMILES: CCCN1CCC(c2ccc(Nc3nc(Nc4cc(F)ccc4C(N)=O)c4cc[nH]c4n3)c(OC)c2)CC1
- liver cell % of control [1]: 73%
- parasite % of control [1]: 355% (inactive)
- percent of negative control (+Dex) [2]: 72% (inactive)
- z-score [2]: -1.46
- z-score [3]: 0.62 (inactive)
- z-score [4]: -0.577 (inactive)
- EGFP object count [5]: 22.5
- EGFP/DsRed ratio [5]: 0.237 (inactive)
- fraction signal [6]: -0.0085 (inactive)
- z-score [7, 8]: -0.472
- z-score [7, 9]: 7.31

SMILES: O=C(O[C@H]1CN[C@H](C#Cc2cc3ncnc(Nc4ccc(OCc5cccc(F)c5)c(Cl)c4)c3s2)C1)N1CCOCC1
- liver cell % of control [1]: 89.4%
- parasite % of control [1]: 117% (inactive)
- percent of negative control (+Dex) [2]: 74.5% (inactive)
- z-score [2]: -1.65
- z-score [3]: 0.44 (inactive)
- z-score [4]: -0.505 (inactive)
- EGFP object count [5]: 4.5
- EGFP/DsRed ratio [5]: 0.0369 (inactive)
- fraction signal [6]: -0.0095 (inactive)
- z-score [7, 8]: -0.421 (inactive)
- z-score [7, 9]: -0.498

SMILES: NS(=O)(=O)c1ccc(-c2ccc3c(NC(=O)C4CC4)n[nH]c3c2)cc1
- liver cell % of control [1]: 109%
- parasite % of control [1]: 143% (inactive)
- percent of negative control (+Dex) [2]: 98.5% (inactive)
- z-score [2]: 0.755
- z-score [3]: -0.155 (inactive)
- z-score [4]: 0.098 (inactive)
- EGFP object count [5]: 4.5
- EGFP/DsRed ratio [5]: 0.0343 (inactive)
- fraction signal [6]: -0.0105 (inactive)
- z-score [7, 8]: -0.641 (inactive)
- z-score [7, 9]: -0.353

SMILES: CC1=C(C(=O)Nc2ccc3[nH]ncc3c2)C(c2ccc3ccccc3c2)CC(=O)N1 (centres undefined)
- liver cell % of control [1]: 109%
- parasite % of control [1]: 30% (inactive)
- percent of negative control (+Dex) [2]: 79% (inactive)
- z-score [2]: -1.06
- z-score [3]: -0.24 (inactive)
- z-score [4]: 0.091 (inactive)
- EGFP object count [5]: 3
- EGFP/DsRed ratio [5]: 0.432 (inactive)
- fraction signal [6]: -0.014 (inactive)
- z-score [7, 8]: 0.693 (inactive)
- z-score [7, 9]: -0.221

SMILES: Cc1cc(O)cc(C)c1/C=C/c1cncc(C(N)=O)c1
- liver cell % of control [1]: 105%
- parasite % of control [1]: 146% (inactive)
- percent of negative control (+Dex) [2]: 106% (inactive)
- z-score [2]: 0.29
- z-score [3]: -0.395 (inactive)
- z-score [4]: 0.198 (inactive)
- EGFP object count [5]: 4
- EGFP/DsRed ratio [5]: 0.013 (inactive)
- fraction signal [6]: -0.001 (inactive)
- z-score [7, 8]: -0.353 (inactive)
- z-score [7, 9]: -0.218

SMILES: COc1ccc2cc(-c3c(-c4ccncc4)nc(-c4ccc(S(C)=O)cc4C)n3C)ccc2c1 (centres undefined)
- liver cell % of control [1]: 94.7%
- parasite % of control [1]: 66.8% (inactive)
- percent of negative control (+Dex) [2]: 94% (inactive)
- z-score [2]: 0.56
- z-score [3]: 0.7 (inactive)
- z-score [4]: 0.465 (inactive)
- EGFP object count [5]: 2.5
- EGFP/DsRed ratio [5]: 0.206 (inactive)
- fraction signal [6]: -0.007 (inactive)
- z-score [7, 8]: 0.0666 (inactive)
- z-score [7, 9]: -0.0858

SMILES: COc1cccc(-c2c[nH]c3c(N/N=C/c4ccncc4)ncnc23)c1
- liver cell % of control [1]: 72.3%
- parasite % of control [1]: 30.4% (inactive)
- percent of negative control (+Dex) [2]: 129% (inactive)
- z-score [2]: -0.36
- z-score [3]: -0.245 (inactive)
- z-score [4]: -1.59 (inactive)
- EGFP object count [5]: 4
- EGFP/DsRed ratio [5]: 0.121 (inactive)
- fraction signal [6]: 0.002 (inactive)
- z-score [7, 8]: -0.187 (inactive)
- z-score [7, 9]: 0.000787
